Measurements from PMC4552634, “A New Set of Chemical Starting Points with Plasmodium falciparum Transmission-Blocking Potential for Antimalarial Drug Discovery” (PLoS ONE, 2015).
Screen size: about 13,000 compounds; about 3,200 (25%) showed an effect of 50% or more. The list shows a part of the results.

system: P. falciparum stage V gametocytes; parameters: BacTiter-Glo ATP luminescence viability of purified stage V gametocytes in 384-well plates, per cent inhibition versus DMSO; conditions: 48 h, 5 µM; inhibitor

| Compound | % Inhibition [%] |
| --- | --- |
| O=C(Nc1cccc(-c2ccc(CN3CCCC3)cc2)c1)c1ccc(Cl)cc1 [TCMDC-132630] | 10.82 |
| CC(NCC(O)Cn1c2ccccc2c2ccccc21)c1ccccc1 (stereo not drawn) [TCMDC-124073] | 13.55 |
| O=C(/C=C/c1ccc(Cl)cc1)NCCCCCN1CCC(C(=O)Nc2ccc(Cl)c(Cl)c2)CC1 [TCMDC-136123] | -40.47 |
| Cc1cccc2[nH]c(-c3cccc(-c4cccc(NC(=O)CNC(=O)c5ccc(O)cc5)c4)c3)nc12 [TCMDC-136818] | -5.376 |
| CC(Nc1nc(Nc2ccc(F)cc2)nc(SCC(N)=O)n1)c1ccccc1 (stereo not drawn) [TCMDC-125832] | -31.65 |
| O=c1c2ccccc2[nH]c2nc3ccccc3c(Nc3ccccc3)c12 [TCMDC-141996] | 28.3 |
| CCCC(=O)Nc1ccc(OCCCCN(CC(C)(C)C)c2ccc(C#N)c(C(F)(F)F)c2)cc1 [TCMDC-132784] | -2.311 |
| Cc1c(C(=O)N2CCCC(C(F)(F)F)C2)sc2cccc(F)c12 (stereo not drawn) [TCMDC-124598] | 6.461 |
| N=c1c(C(=O)NCc2ccccc2)cc2c(=O)n3ccccc3nc2n1CCc1ccccc1 [TCMDC-124378] | 0.2894 |
| O=C(/C=C/c1ccc(Cl)c(Cl)c1)NC1CCC(CN2CCC(c3cc4ccccc4[nH]3)CC2)CC1 (stereo not drawn) [TCMDC-140236] | 9.147 |
| OC(CNCc1ccccc1OCc1ccccc1)c1cc(Br)cs1 (stereo not drawn) [TCMDC-140398] | 22.96 |
| COc1ccc2[nH]c(C(=O)Nc3cccc(-c4ccc(CN(C)C)cc4)c3)cc2c1 [TCMDC-134283] | -4.108 |
| COc1cc(OC)cc(-c2nn(-c3ccc([N+](=O)[O-])cc3C#N)c(=S)n2CC2CCCO2)c1 (stereo not drawn) [TCMDC-134716] | 96.39 |
| O=C(NNC(=O)c1ccc(CN2CCC(c3nc4ccccc4[nH]3)CC2)cc1)Nc1ccc(Oc2ccccc2)cc1 [TCMDC-135310] | 0.2458 |
| COc1ccc(C2CCN(CCCCNC(=O)c3ccc(NC(=O)c4ccc(Cl)cc4)cc3)CC2)c(C)c1 [TCMDC-138359] | -1.308 |
| CC(O)C1CCCCN1C(=O)c1ccc(-c2ccc(-c3nc4cc(F)ccc4[nH]3)cc2)cc1 (stereo not drawn) [TCMDC-132338] | 65.53 |
| COc1ccc(CC(=O)NC(CCN2CCC3(CCc4ccccc43)CC2)c2ccc(Cl)c(Cl)c2)cc1 (stereo not drawn) [TCMDC-141762] | -72.25 |
| O=C(CCc1cnc[nH]1)Nc1cccc(-c2ccc(-c3nc4ccc(F)cc4[nH]3)cc2)c1 [TCMDC-132154] | 23.15 |
| Cc1cc(-c2ncc[nH]2)ccc1-c1ccc(C(=O)N2CCc3cc4c(cc32)C2(CCN(C)CC2)CO4)cc1 [TCMDC-139079] | -8.812 |
| NCCNc1ccc([N+](=O)[O-])cc1C(=O)Nc1cccc(C(F)(F)F)c1 [TCMDC-123677] | 3.903 |
| O=C(NCC1CCC(C(=O)NC2CCCc3ccccc32)CC1)c1ccc(O)c(-c2ccc(Cl)c(Cl)c2)c1 (stereo not drawn) [TCMDC-140891] | 17.3 |

| Compound | % Inhibition [%] |
| --- | --- |
| Cc1[nH]c2c(c(=O)c1Cl)-c1ccc(Oc3cccc(C(F)(F)F)c3)cc1C2=O [TCMDC-136022] | 56.81 |
| CN1CCN(CCCN(Cc2cccc(-c3cccc(CNCCc4ccccc4)c3)c2)C(=O)Nc2ccccc2)CC1 [TCMDC-140594] | 106.2 |
| O=C(Nc1cccc(CN2CCCN(Cc3ccc(O)cc3)CC2)c1)c1cc2ccccc2s1 [TCMDC-141878] | 32.43 |
| C[C@@H](Oc1cc(-n2cnc3ccc(NC(=O)NC(C)(C)C)cc32)sc1C(N)=O)c1ccccc1Cl [TCMDC-135806] | 66.79 |
| COc1ccc(CN2CCCN(Cc3cccc(NC(=O)c4ccc5ccccc5c4)c3)CC2)cc1 [TCMDC-141853] | -65.02 |
| O=c1cc(NCCCNCc2cccc(I)c2)[nH]c2ccccc12 [TCMDC-139414] | -42.93 |
| Cc1cc(N[C@@H](Cc2ccccc2)C(=O)NCCOc2ccccc2)nc(NCC2CCCCC2)n1 [TCMDC-134933] | -5.307 |
| O=C(Cc1cccnc1)Nc1cccc(-c2cccc(-c3nc4ccc(C(F)(F)F)cc4[nH]3)c2)c1 [TCMDC-136815] | 21.33 |
| c1ccc(CSC2=NNC(c3ccccn3)S2)cc1 (stereo not drawn) [TCMDC-123769] | 99.43 |
| COc1cc(NC(=O)CCCN2CCN(c3cccc(Cl)c3Cl)CC2)ccc1N1CCN(C(C)C)CC1 [TCMDC-136697] | 87.5 |
| Fc1ccc2[nH]c(-c3ccccc3)nc2c1CN1CCC(N2CCCC2)CC1 [TCMDC-136310] | 4.53 |
| CCOC(=O)N1CCN(CCCNc2c3ccccc3nc3ccccc23)CC1.Cl [TCMDC-137544] | 15.5 |
| CC1(CCCCN2CCC(c3c[nH]c4cnccc34)CC2)C(=O)Nc2cccc(Cl)c21 (stereo not drawn) [TCMDC-141177] | 63.64 |
| Cc1[nH]c(C)c(-c2ccc(-c3ccc(OC(F)(F)F)cc3)nc2)c(=O)c1Cl [TCMDC-135677] | 60.39 |
| Cc1cc(N[C@@H](Cc2ccccc2)C(=O)NCc2cccs2)nc(NCCOc2ccccc2)n1 [TCMDC-134758] | 28.84 |
| CCCCc1ccc(C(=O)Nc2ccc3nc(N4CCN(CC)CC4)cc(C)c3c2)cc1 [TCMDC-125578] | -16.83 |
| CC(=O)Nc1ccc(CN2CCc3ccc(NS(=O)(=O)c4cccc(OCc5ccc(Cl)cc5)c4)cc3CC2)s1 [TCMDC-132327] | 4.938 |
| CC(CCc1ccccc1)NCC(O)c1ccc2c(c1)S(=O)(=O)c1ccccc1N2 (stereo not drawn) [TCMDC-131254] | -29.84 |
| C=CCC(C)n1ncc2c3c(N)nc(N)nc3ccc21 (stereo not drawn) [TCMDC-137867] | -15.57 |
| O=C(Nc1ccc(OC2CCN(Cc3ccc(F)cc3)CC2)c(Cl)c1)c1ccco1 [TCMDC-133750] | 24.88 |
| CCCC(=O)NC(NC(=S)Nc1ccc([N+](=O)[O-])cc1)C(Cl)(Cl)Cl (stereo not drawn) [TCMDC-125817] | 27.07 |
